# Test results reported in PubChem BioAssay (EPA / NIEHS).
# The source made the active and inactive calls. Rule for the calls: active = hit-call score of the fitted dose curve at least 0.9, where 1 is the maximum; inactive = score below 0.9.
# How the values were obtained:
# [1] = ATG_ERE_CIS: Attagene CIS-FACTORIAL HepG2 Assay for Estrogen Response Element (ERE) (AID 2282940); details: HepG2 ERE cis-reporter, Attagene RNA transcript; actives raise or lower the signal
# Summary of the method: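 Transient MRTU transfection of human HepG2; cis-element promoters; 24 h dosing; total RNA → RT (oligo dT) → PCR → 6-FAM primer extension → HpaI digest → CE fluorescence. Bidirectional fit, DMSO baseline.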
# [2] = ATG_Ets_CIS: Attagene CIS-FACTORIAL HepG2 Assay for human Erythroblast Transformation Specific (ETS) (AID 2282941); details: HepG2 ETS cis-reporter transcription, actives raise or lower the signal
# Summary of the method: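 Human HepG2 hepatoma cells were transiently transfected with promoter-driven reporter constructs and treated for 24 hours. Reporter transcripts were quantified by RT-PCR with fluorescent primer extension; bidirectional curve fitting used DMSO as reference.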
# [3] = target: Hepatocyte nuclear factor 3-beta (Homo sapiens) (UniProt Q9Y261); assay: ATG_FoxA2_CIS: Attagene CIS-FACTORIAL HepG2 Assay for human Forkhead box A2 (FOXA2) (AID 2282942); details: HepG2 cis-reporter transcription factor activity, 24 h; actives raise or lower the signal
# Chain of Hepatocyte nuclear factor 3-beta (Homo sapiens) (Q9Y261 whole entry, looked up): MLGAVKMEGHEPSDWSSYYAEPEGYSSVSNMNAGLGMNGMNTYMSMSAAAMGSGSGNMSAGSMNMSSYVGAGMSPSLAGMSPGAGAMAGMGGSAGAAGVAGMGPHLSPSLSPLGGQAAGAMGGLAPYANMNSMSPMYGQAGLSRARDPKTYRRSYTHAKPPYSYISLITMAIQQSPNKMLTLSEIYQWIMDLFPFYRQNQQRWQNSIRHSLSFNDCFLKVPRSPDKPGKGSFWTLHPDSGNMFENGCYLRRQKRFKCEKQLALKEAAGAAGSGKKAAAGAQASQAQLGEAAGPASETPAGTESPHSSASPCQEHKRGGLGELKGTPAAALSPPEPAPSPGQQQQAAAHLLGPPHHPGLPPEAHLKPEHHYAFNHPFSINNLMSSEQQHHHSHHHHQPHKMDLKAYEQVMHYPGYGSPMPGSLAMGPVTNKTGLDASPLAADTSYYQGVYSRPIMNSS
# Summary of the method: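 Transient MRTU transfection of HepG2 liver cells; 24 h treatment; total RNA → oligo(dT) RT → PCR → FAM primer extension → HpaI cut → CE. Bidirectional fit vs DMSO.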
# [4] = ATG_FoxO_CIS: Attagene CIS-FACTORIAL HepG2 Assay for human Forkhead box O (FoxO) (AID 2282943); details: HepG2 Attagene cis-reporter, FoxO element, mRNA; actives raise or lower the signal
# Summary of the method: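 Human hepatoma HepG2 cells carry transiently introduced reporter transcription units controlled by cis promoter elements. Chemical treatment lasted 24 h, and mRNA signal was compared with DMSO.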
# [5] = ATG_GATA_CIS: Attagene CIS-FACTORIAL HepG2 Assay for human GATA Binding Protein (AID 2282944); details: HepG2 GATA cis-element reporter, Attagene multiplex mRNA; actives raise or lower the signal
# Summary of the method: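 Transient MRTU transfection, HepG2, 24 h compound exposure. Total RNA → oligo(dT) RT → PCR → 6-FAM primer extension → HpaI cut → CE. Bidirectional fit vs DMSO.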
# [6] = ATG_GLI_CIS: Attagene CIS-FACTORIAL HepG2 Assay for human Zinc Finger Protein GLI1 (AID 2282945); details: HepG2, Attagene cis-factorial reporter mRNA, GLI element; actives raise or lower the signal
# Summary of the method: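 Bidirectional curve fits relative to DMSO, using reporter mRNA levels from RT-PCR plus capillary electrophoresis. Cells were HepG2 transiently carrying cis-regulated reporter constructs, harvested 24 h after dosing.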
# [7] = target: Bile acid receptor (Homo sapiens) (UniProt Q96RI1); assay: ATG_IR1_CIS: Attagene CIS-FACTORIAL HepG2 Assay for human Nuclear Receptor Subfamily 1 Group H Member 4 (NR1H4), IR1 submotif (AID 2282946); details: IR1 reporter transcription, actives raise or lower the signal
# Chain of Bile acid receptor (Homo sapiens) (Q96RI1 whole entry, looked up, the tested form may be a part): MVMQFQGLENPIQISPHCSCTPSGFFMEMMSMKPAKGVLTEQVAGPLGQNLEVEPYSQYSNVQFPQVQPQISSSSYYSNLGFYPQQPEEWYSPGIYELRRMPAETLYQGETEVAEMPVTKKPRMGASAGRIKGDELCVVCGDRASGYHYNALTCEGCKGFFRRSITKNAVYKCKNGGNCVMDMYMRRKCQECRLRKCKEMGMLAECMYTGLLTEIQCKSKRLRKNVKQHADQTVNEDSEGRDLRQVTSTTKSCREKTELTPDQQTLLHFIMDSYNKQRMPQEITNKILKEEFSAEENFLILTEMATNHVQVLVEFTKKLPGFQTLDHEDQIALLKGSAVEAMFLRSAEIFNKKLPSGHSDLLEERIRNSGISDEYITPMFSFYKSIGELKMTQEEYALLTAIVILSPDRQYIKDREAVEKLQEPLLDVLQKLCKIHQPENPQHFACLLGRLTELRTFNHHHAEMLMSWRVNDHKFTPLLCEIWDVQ
# Summary of the method: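 Cells (human HepG2) carry transiently transfected cis-promoter reporter transcription units. Compounds are incubated 24 h, total RNA is reverse-transcribed and amplified, and labelled fragments are resolved by capillary electrophoresis. Curves use DMSO as baseline.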
# [8] = ATG_GRE_CIS: Attagene CIS-FACTORIAL HepG2 Assay for human Glucocorticoid Response Elements (GRE) (AID 2282947); details: HepG2 GRE cis-reporter, Attagene multiplex mRNA; actives raise or lower the signal
# Summary of the method: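 Transient MRTU transfection of human HepG2 liver cells; cis-regulated reporters report endogenous factors. 24 h dosing → RNA isolation → RT-PCR → 6-FAM primer extension → HpaI cut → CE fragment analysis. Bidirectional fit, DMSO negative control.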
# [9] = ATG_ISRE_CIS: Attagene CIS-FACTORIAL HepG2 Assay for human Interferon Regulatory Factor 1 (IRF1) binding to an Interferon-Stimulated Response Element (ISRE) (AID 2282948); details: HepG2 ISRE cis-reporter (Attagene), mRNA transcription readout; actives raise or lower the signal
# Summary of the method: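 Cell-based cis-reporter assay; HepG2; 24 h exposure; reporter mRNA by RT-PCR plus capillary electrophoresis fluorescence; activity in either direction scored relative to DMSO.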
# [10] = ATG_M_32_CIS: Attagene CIS-FACTORIAL HepG2 Assay for M32 Transcription Factor (Internal Marker) (AID 2282949); details: HepG2 Attagene cis-factorial M32 reporter, mRNA; actives raise or lower the signal;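 note: background control marker of the multiplexed CIS panel rather than a real target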
# Summary of the method: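 Fluorescent capillary electrophoresis peaks of HpaI-digested, FAM-labelled RT-PCR reporter products give the signal. Source: transiently transfected human liver HepG2 cells, 24 h after chemical dosing; bidirectional fitting against DMSO.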
# [11] = ATG_M_06_CIS: Attagene CIS-FACTORIAL HepG2 Assay for M06 Transcription Factor (Internal Marker) (AID 2282950); details: HepG2 Attagene CIS-FACTORIAL M06 internal marker reporter; actives raise or lower the signal
# Summary of the method: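 Read-out is fluorescence of labelled reporter cDNA fragments resolved by capillary electrophoresis after RT-PCR. Cells: HepG2 carrying transfected cis-promoter reporter units, treated 24 h. Gain or loss of signal fitted relative to DMSO.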
# [12] = target: Hypoxia-inducible factor 1-alpha (Homo sapiens) (UniProt Q16665); assay: ATG_HIF1a_CIS: Attagene CIS-FACTORIAL HepG2 Assay for human Hypoxia Inducible Factor 1 (HIF1A) (AID 2282951); details: HepG2 Attagene cis-factorial HIF1a reporter transcription; actives raise or lower the signal
# Chain of Hypoxia-inducible factor 1-alpha (Homo sapiens) (Q16665 whole entry, looked up, the tested form may be a part): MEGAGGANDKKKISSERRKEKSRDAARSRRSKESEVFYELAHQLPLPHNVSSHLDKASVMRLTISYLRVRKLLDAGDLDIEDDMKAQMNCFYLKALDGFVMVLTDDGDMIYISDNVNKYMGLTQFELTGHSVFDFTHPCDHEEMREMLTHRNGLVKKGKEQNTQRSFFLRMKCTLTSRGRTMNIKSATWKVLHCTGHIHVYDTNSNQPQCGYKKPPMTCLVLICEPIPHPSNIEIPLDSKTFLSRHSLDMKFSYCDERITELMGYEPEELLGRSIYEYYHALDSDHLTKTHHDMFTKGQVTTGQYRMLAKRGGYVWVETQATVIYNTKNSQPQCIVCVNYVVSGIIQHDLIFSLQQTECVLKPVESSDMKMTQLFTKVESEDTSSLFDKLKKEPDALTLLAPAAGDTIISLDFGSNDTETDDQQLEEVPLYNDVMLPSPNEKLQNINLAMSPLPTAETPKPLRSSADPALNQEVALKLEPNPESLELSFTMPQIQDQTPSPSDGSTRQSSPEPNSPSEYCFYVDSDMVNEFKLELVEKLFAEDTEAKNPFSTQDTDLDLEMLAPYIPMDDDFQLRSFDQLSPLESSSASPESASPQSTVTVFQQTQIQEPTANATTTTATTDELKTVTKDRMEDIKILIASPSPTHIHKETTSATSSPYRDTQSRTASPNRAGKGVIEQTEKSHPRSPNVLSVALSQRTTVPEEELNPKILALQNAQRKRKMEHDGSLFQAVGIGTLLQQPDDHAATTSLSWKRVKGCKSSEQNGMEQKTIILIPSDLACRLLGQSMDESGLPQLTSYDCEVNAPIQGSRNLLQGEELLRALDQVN
# Summary of the method: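 Transient MRTU transfection of human HepG2 liver cells, 24 h compound treatment, then total RNA isolation, oligo(dT) reverse transcription, PCR amplification, fluorescent labelling and capillary electrophoresis of reporter fragments. Gain or loss relative to DMSO.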
# [13] = target: Hepatocyte nuclear factor 6 (Homo sapiens) (UniProt Q9UBC0); assay: ATG_HNF6_CIS: Attagene CIS-FACTORIAL HepG2 Assay for human Hepatocyte Nuclear Factor 6 (HNF6) (AID 2282952); details: HepG2 Attagene cis-factorial HNF6 reporter transcription; actives raise or lower the signal
# Chain of Hepatocyte nuclear factor 6 (Homo sapiens) (Q9UBC0 whole entry, looked up): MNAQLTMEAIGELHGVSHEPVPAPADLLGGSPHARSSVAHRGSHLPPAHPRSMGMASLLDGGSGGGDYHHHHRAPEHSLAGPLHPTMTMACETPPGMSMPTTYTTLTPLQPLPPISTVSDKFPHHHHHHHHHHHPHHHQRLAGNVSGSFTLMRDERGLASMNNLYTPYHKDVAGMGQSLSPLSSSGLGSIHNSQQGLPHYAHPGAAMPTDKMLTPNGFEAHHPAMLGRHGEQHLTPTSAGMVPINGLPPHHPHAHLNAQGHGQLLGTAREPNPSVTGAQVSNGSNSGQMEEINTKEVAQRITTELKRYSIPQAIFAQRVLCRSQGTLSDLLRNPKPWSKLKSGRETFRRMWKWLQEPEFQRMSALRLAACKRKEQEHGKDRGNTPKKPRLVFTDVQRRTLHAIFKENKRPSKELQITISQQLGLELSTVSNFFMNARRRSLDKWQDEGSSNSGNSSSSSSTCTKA
# Summary of the method: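 Multiplexed mRNA reporter assay in transfected HepG2; 24 h dosing; RT-PCR plus capillary electrophoresis fluorescence; DMSO-referenced bidirectional curve fitting.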
# [14] = target: Heat shock factor protein 1 (Homo sapiens) (UniProt Q00613); assay: ATG_HSE_CIS: Attagene CIS-FACTORIAL HepG2 Assay for human Heat Shock Transcription Factor 1 (HSE) (AID 2282953); details: HepG2 HSE cis-reporter, Attagene RNA transcription; actives raise or lower the signal
# Chain of Heat shock factor protein 1 (Homo sapiens) (Q00613 whole entry, looked up): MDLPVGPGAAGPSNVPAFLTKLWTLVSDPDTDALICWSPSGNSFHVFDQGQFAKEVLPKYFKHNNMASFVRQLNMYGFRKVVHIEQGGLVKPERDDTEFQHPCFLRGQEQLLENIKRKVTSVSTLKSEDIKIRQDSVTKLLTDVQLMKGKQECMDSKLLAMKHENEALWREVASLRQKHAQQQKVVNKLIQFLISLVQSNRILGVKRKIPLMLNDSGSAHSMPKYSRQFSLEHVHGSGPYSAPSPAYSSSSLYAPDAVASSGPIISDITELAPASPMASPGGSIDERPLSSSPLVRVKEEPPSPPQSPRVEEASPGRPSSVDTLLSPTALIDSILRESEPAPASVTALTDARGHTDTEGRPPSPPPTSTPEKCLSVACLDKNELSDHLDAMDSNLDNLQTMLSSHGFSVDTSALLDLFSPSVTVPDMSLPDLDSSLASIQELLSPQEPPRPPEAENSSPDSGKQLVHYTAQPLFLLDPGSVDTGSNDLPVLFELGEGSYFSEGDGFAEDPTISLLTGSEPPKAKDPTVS
# Summary of the method: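 HepG2, transient MRTU transfection, cis-promoter reporters (endogenous TF activity). 24 h compound. RNA → oligo(dT) RT → PCR → 6-FAM primer extension → HpaI cut → CE. Bidirectional fit vs DMSO.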
# [15] = ATG_MRE_CIS: Attagene CIS-FACTORIAL HepG2 Assay for human Metal Responsive Element (MRE) (AID 2282954); details: HepG2 MRE cis-reporter transcription, Attagene multiplex; actives raise or lower the signal
# Summary of the method: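 Transient MRTU transfection of HepG2 (FuGene 6); 24 h dosing; total RNA → oligo(dT) RT, PCR, 6-FAM primer extension, HpaI cut, CE. Bidirectional fit vs DMSO.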
# [16] = ATG_PBREM_CIS: Attagene CIS-FACTORIAL HepG2 Assay for human Phenobarbital-responsive Enhancer Module (PBREM) (AID 2282955); details: HepG2 PBREM cis-reporter, Attagene multiplexed transcription; actives raise or lower the signal
# Summary of the method: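 Endogenous transcription factors in human liver HepG2 cells drive a PBREM cis-element reporter, whose transcript level after 24 h treatment is quantified by RT-PCR with capillary electrophoresis; activity fitted in both directions against DMSO.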
# [17] = target: Paired box protein Pax-6 (Homo sapiens) (UniProt P26367); assay: ATG_Pax6_CIS: Attagene CIS-FACTORIAL HepG2 Assay for human Paired Box 6 (PAX6) (AID 2282956); details: HepG2 CIS-FACTORIAL PAX6 reporter transcription, RNA readout; actives raise or lower the signal
# Chain of Paired box protein Pax-6 (Homo sapiens) (P26367 whole entry, looked up): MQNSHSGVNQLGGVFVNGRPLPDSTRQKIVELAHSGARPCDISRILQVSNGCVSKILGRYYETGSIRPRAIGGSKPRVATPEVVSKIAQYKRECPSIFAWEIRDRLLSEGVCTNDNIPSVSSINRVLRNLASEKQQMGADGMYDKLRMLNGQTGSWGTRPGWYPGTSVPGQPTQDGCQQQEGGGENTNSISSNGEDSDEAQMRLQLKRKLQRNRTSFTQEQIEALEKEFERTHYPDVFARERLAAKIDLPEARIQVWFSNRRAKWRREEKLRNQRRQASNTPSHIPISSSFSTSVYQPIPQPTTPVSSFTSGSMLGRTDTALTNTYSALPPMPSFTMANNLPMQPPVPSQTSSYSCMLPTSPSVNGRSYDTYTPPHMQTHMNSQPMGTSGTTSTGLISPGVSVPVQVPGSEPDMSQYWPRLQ
# Summary of the method: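 Multiplexed cis-reporter HepG2 system; 24 h treatment; reporter mRNA read by RT-PCR/CE fluorescence; bidirectional fit vs DMSO.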
# [18] = ATG_PXRE_CIS: Attagene CIS-FACTORIAL HepG2 Assay for human Pregnane X Receptor Element (PXRE) (AID 2282957); details: HepG2 Attagene CIS-FACTORIAL PXRE reporter, mRNA; actives raise or lower the signal
# Summary of the method: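 Cells: HepG2, transiently transfected reporter units under cis promoter control. Exposure: 24 h. Detection: reporter mRNA via RT-PCR/CE fluorescence; bidirectional fitting, DMSO-referenced.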
# [19] = ATG_RORE_CIS: Attagene CIS-FACTORIAL HepG2 Assay for human RAR-related Orphan Receptor Element (RORE) (AID 2282959); details: HepG2 Attagene cis-factorial RORE reporter, mRNA; actives raise or lower the signal
# Summary of the method: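 Transient MRTU transfection of human HepG2 liver cells (FuGene 6); 24 h compound exposure; TriZol RNA, oligo(dT) RT, PCR, FAM labeling, HpaI cut, CE fragment analysis. DMSO = negative control/baseline.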
# [20] = ATG_PPRE_CIS: Attagene CIS-FACTORIAL HepG2 Assay for human Peroxisome Proliferator-activated Response Element (PPRE) (AID 2282958); details: HepG2 PPRE cis-element reporter, Attagene transcription factor profiling; actives raise or lower the signal
# Summary of the method: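 HepG2, transient MRTU transfection (cis promoter elements, endogenous TFs). 24 h dosing. RNA → oligo(dT) RT → PCR → 6-FAM primer extension → HpaI digest → CE. Bidirectional fit vs DMSO.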
compound,measurement,setting,value
CC(C)CP(=S)(S)CC(C)C,outcome,[1],inactive
same,outcome,[2],inactive
same,outcome,[3],inactive
same,outcome,[4],inactive
same,outcome,[5],inactive
same,outcome,[6],inactive
same,outcome,[7],inactive
same,outcome,[8],inactive
same,outcome,[9],inactive
same,outcome,[10],inactive
same,outcome,[11],inactive
same,outcome,[12],inactive
same,outcome,[13],inactive
same,outcome,[14],inactive
same,outcome,[15],inactive
same,outcome,[16],inactive
same,outcome,[17],inactive
same,AC50,[18],38.6 µM (active)
same,outcome,[19],inactive
Cc1cc(C(C)(C)c2ccc(O)c(C)c2)ccc1O,AC50,[1],265 nM (active)
same,AC50,[2],20.2 µM (active)
same,outcome,[3],inactive
same,AC50,[4],72.8 µM (active)
same,AC50,[5],91.3 µM (active)
same,AC50,[6],74.7 µM (active)
same,outcome,[7],inactive
same,AC50,[8],79.5 µM (active)
same,AC50,[9],50 µM (active)
same,outcome,[10],inactive
same,outcome,[11],inactive
same,AC50,[12],30.3 µM (active)
same,AC50,[13],93.9 µM (active)
same,AC50,[14],39.5 µM (active)
same,AC50,[15],50.6 µM (active)
same,AC50,[16],18.1 µM (active)
same,AC50,[17],50 µM (active)
same,AC50,[18],1.7 µM (active)
same,outcome,[20],inactive
same,outcome,[19],inactive
Clc1ccc(C(Cl)(Cl)Cl)cn1,AC50,[1],2860 nM (active)
same,outcome,[2],inactive
same,outcome,[3],inactive
same,outcome,[4],inactive
same,outcome,[5],inactive
same,outcome,[6],inactive
same,outcome,[7],inactive
same,outcome,[8],inactive
same,outcome,[9],inactive
same,outcome,[10],inactive
same,outcome,[11],inactive
same,outcome,[12],inactive
same,outcome,[13],inactive
same,outcome,[14],inactive
same,outcome,[15],inactive
same,outcome,[17],inactive
same,AC50,[18],14.1 µM (active)
same,outcome,[20],inactive
same,outcome,[19],inactive
CCOC(=O)CCN(SN(C)C(=O)Oc1cccc2c1OC(C)(C)C2)C(C)C,outcome,[1],inactive
same,outcome,[2],inactive
same,outcome,[3],inactive
same,outcome,[4],inactive
same,outcome,[5],inactive
same,outcome,[6],inactive
same,AC50,[7],100 µM (active)
same,outcome,[8],inactive
same,outcome,[9],inactive
same,outcome,[10],inactive
same,outcome,[11],inactive
same,outcome,[12],inactive
same,outcome,[13],inactive
same,AC50,[14],184 µM (active)
same,AC50,[15],142 µM (active)
same,outcome,[16],inactive
same,outcome,[17],inactive
same,AC50,[18],26.5 µM (active)
same,outcome,[20],inactive
same,outcome,[19],inactive
Nc1c(Oc2ccccc2)cc(O)c2c1C(=O)c1ccccc1C2=O,outcome,[1],inactive
same,outcome,[2],inactive
same,outcome,[3],inactive
same,outcome,[4],inactive
same,outcome,[5],inactive
same,outcome,[6],inactive
same,outcome,[7],inactive
same,outcome,[8],inactive
same,outcome,[9],inactive
same,outcome,[10],inactive
same,outcome,[11],inactive
same,outcome,[12],inactive
same,outcome,[13],inactive
same,outcome,[14],inactive
same,outcome,[15],inactive
same,outcome,[16],inactive
same,outcome,[17],inactive
same,AC50,[18],4.42 µM (active)
same,outcome,[20],inactive
same,outcome,[19],inactive
[Cl][Sn]([c]1ccccc1)([c]1ccccc1)[c]1ccccc1,AC50,[1],14 nM (active)
same,outcome,[2],inactive
same,outcome,[3],inactive
same,AC50,[4],0.308 µM (active)
same,AC50,[5],1.2 µM (active)
same,AC50,[6],0.221 µM (active)
same,outcome,[7],inactive
same,outcome,[8],inactive
same,outcome,[9],inactive
same,outcome,[10],inactive
same,outcome,[11],inactive
same,AC50,[12],0.252 µM (active)
same,AC50,[13],1.62 µM (active)
same,AC50,[14],0.243 µM (active)
same,AC50,[15],0.23 µM (active)
same,outcome,[16],inactive
same,AC50,[17],0.248 µM (active)
same,outcome,[18],inactive
same,AC50,[20],11.7 nM (active)
same,outcome,[19],inactive
